Data as given in PubChem BioAssay (NCI).
Compounds without any hit were thinned out: in the full panel of roughly 79,000, 15% have a hit. Active and inactive are the calls of the source. Cut-off read from the data, not from the text of the source: active = growth inhibition above about 70%; inactive = the rest. Where a SMILES comes first, the peptide text is derived from it. The star is where a group is joined. Trt = c1ccc(C(c2ccccc2)(c2ccccc2)*)cc1; Cbz = O=C(OCc1ccccc1)*

Experiment: NCI Yeast Anticancer Drug Screen. Data for the cln2 rad14 strain (AID 165);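 note: 0% = growth equal to vehicle treated cultures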
Conditions: S. cerevisiae cln2 rad14 strain, at 50.0 µM (retest, dose inferred, filed as 5.0), hits give high values
Procedure, shortened: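 Yeast carrying cln2 and rad14 alterations (cell cycle control and DNA damage repair) were exposed to compounds. Growth inhibition was measured against vehicle-treated controls.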

Row | Structure (SMILES) | growth inhibition
1 | CC(=O)O[C@H]1CC[C@]2(C)C3=CC[C@]4(C)[C@@H](C(C)=O)CC[C@H]4[C@@]34C=C[C@]2(C1)C1C(=O)OC(=O)C14 (stereo not given in full) | 4% (inactive)
2 | Cc1cc(O)c2c(c1)C(=O)c1c(c(O)cc(O)c1-c1c(O)cc(O)c3c1C(=O)c1cc(C)cc(O)c1C3=O)C2=O | 79% (active)
3 | NC(=O)/C(=N\NC(=O)c1cc2ccccc2cc1O)C1C(=O)N(c2ccccc2)N=C1N (stereo not given) | 16% (inactive)
4 | CCNC(=S)NNC(=S)NNc1ccccc1 | 63% (inactive)
5 | OCC(O)C(O)C(O)C(O)C(O)C(/C=N/Nc1ccccc1)=N/Nc1ccccc1 (stereo not given) | 71% (active)
6 | O=C(CN(Cc1ccccc1)Cc1ccccc1)c1ccccc1 | 45% (inactive)
7 | COC(=O)C1CCC(c2ccccc2)CC1C(=O)OC (stereo not given) | 12% (inactive)
8 | COc1ccc2c(c1)C(=O)C(Br)CC2 (stereo not given) | 92% (active)
9 | O=C1c2ccccc2C(=O)c2sc(Nc3ccc(Cl)cc3)nc21 | 98% (active)
10 | O=Nc1c(-c2cccc([N+](=O)[O-])c2)nc2cnccn12 | 99% (active)
11 | CC/C(=N\NS(=O)(=O)c1ccc(C)cc1)c1cccc(OC)c1 | 78% (active)
12 | NNC(=S)NN/C=C(\C=Nc1ccccc1)[N+](=O)[O-] | 57% (inactive)
13 | CC(C)(C)c1ccc(CN2CCN(C(c3ccccc3)c3ccc(Cl)cc3)CC2)cc1 (stereo not given) | 21% (inactive)
14 | O=C1OCc2cccc3cccc1c23 | 38% (inactive)
15 | CC(C)CC(NC(=O)COc1c(Cl)cc(Cl)c(Cl)c1Cl)C(=O)O (stereo not given) | 19% (inactive)
16 | CC1CCN(CCC(=O)c2cccc(O)c2)CC1 | 26% (inactive)
17 | CCC(c1ccc(O)c(C2CCCCC2)c1)C(CC)c1ccc(OC(=O)c2ccccc2)c(C2CCCCC2)c1 (stereo not given) | -8% (inactive)
18 | CC(=O)c1csc2c1C(=O)c1scc(C(C)=O)c1C2=O | 36% (inactive)
19 | O=C1C2=Cc3ccccc3CCN2c2ccccc21 | -8% (inactive)
20 | Cc1cc(I)cc(I)c1O | 4% (inactive)

Row | Structure (SMILES) | growth inhibition
21 | NCCCSc1ccc(Br)cc1 | 17% (inactive)
22 | O=C1OC2(Cc3ccccc31)c1ccccc1-c1ccccc12 | -15% (inactive)
23 | Cc1occc1C(=S)Nc1ccc(Cl)c(C(=O)OCC2CC2)c1 | 62% (inactive)
24 | c1cc(C2=NCCN2)ccc1Nc1ccc(-c2cc3ccc(C4=NCCN4)cc3[nH]2)cc1 | 99% (active)
25 | Cc1ccc(C)c(NC(=O)CC2SC(=Nc3ccccc3Cl)NC2=O)c1 (stereo not given) | 55% (inactive)
26 | Cc1ccccc1[P+](C)(c1ccccc1C)c1ccccc1C | 48% (inactive)
27 | Oc1ccc(CNCc2ccccc2)c2cccnc12 | 96% (active)
28 | COC(=O)c1ccc(OC)cc1 | -7% (inactive)
29 | OCC(CO)C1c2cccc3ccc4cccc1c4c23 | 37% (inactive)
30 | CCC(CCCN(CC)CCc1ccccc1)OC(=O)c1cc(OC)c(OC)c(OC)c1 (stereo not given) | 0% (inactive)
31 | O=[N+]([O-])c1ccc(-[n+]2ccc3ccccc3c2)c([N+](=O)[O-])c1 | 61% (inactive)
32 | CN(C)CCC1(C2=CCCC2)CC/C(=C\c2ccccc2Cl)C1=O (stereo not given) | 51% (inactive)
33 | CCOC(=O)CCC(NC(=O)c1ccc(NC(OC)c2nc3cc(C(F)(F)F)ccc3nc2-c2ccccc2)cc1)C(=O)OCC (stereo not given) | 80% (active)
34 | CCCCCCN(CCCCCC)CC(O)c1cc(-c2ccccc2)nc2c(O)cccc12 (stereo not given) | 42% (inactive)
35 | O=C1C=CC(=O)N1C1c2ccccc2-c2ccccc21 | 99% (active)
36 | CC(=O)c1ccc(OCc2ccccc2)cc1 | 2% (inactive)
37 | O=C(Oc1cccc2cccnc12)c1ccccc1 | 85% (active)
38 | C=C(Cl)C(=NC(C)(C)C)Nc1ccccc1C | 37% (inactive)
39 | COC(=O)C(CSC(c1ccccc1)(c1ccccc1)c1ccccc1)NC(=O)C(CC(N)=O)NC(=O)OCc1ccccc1 (stereo not drawn) (Cbz-Asn-Cys(Trt)-OMe; configuration not given here) | 94% (active)
40 | ClCc1nnc2n1-c1ccc(Cl)cc1SC2 | 88% (active)

Same assay, conditions: S. cerevisiae cln2 rad14 strain, at 50.0 µM, hits give high values

Row | Structure (SMILES) | growth inhibition
41 | CC(=O)O[C@H]1CC[C@]2(C)C3=CC[C@]4(C)[C@@H](C(C)=O)CC[C@H]4[C@@]34C=C[C@]2(C1)C1C(=O)OC(=O)C14 (stereo not given in full) | -24% (inactive)
42 | Cc1cc(O)c2c(c1)C(=O)c1c(c(O)cc(O)c1-c1c(O)cc(O)c3c1C(=O)c1cc(C)cc(O)c1C3=O)C2=O | 58.1% (inactive)
43 | NC(=O)/C(=N\NC(=O)c1cc2ccccc2cc1O)C1C(=O)N(c2ccccc2)N=C1N (stereo not given) | 11.7% (inactive)
44 | CCNC(=S)NNC(=S)NNc1ccccc1 | 3.85% (inactive)
45 | OCC(O)C(O)C(O)C(O)C(O)C(/C=N/Nc1ccccc1)=N/Nc1ccccc1 (stereo not given) | 31.1% (inactive)
46 | O=C(CN(Cc1ccccc1)Cc1ccccc1)c1ccccc1 | 1.75% (inactive)
47 | COC(=O)C1CCC(c2ccccc2)CC1C(=O)OC (stereo not given) | 24% (inactive)
48 | COc1ccc2c(c1)C(=O)C(Br)CC2 (stereo not given) | 32% (inactive)
49 | O=C1c2ccccc2C(=O)c2sc(Nc3ccc(Cl)cc3)nc21 | 88.8% (active)
50 | O=Nc1c(-c2cccc([N+](=O)[O-])c2)nc2cnccn12 | 99.3% (active)
51 | CC/C(=N\NS(=O)(=O)c1ccc(C)cc1)c1cccc(OC)c1 | 51.2% (inactive)
52 | NNC(=S)NN/C=C(\C=Nc1ccccc1)[N+](=O)[O-] | 57.5% (inactive)
53 | CC(C)(C)c1ccc(CN2CCN(C(c3ccccc3)c3ccc(Cl)cc3)CC2)cc1 (stereo not given) | -8% (inactive)
54 | O=C1OCc2cccc3cccc1c23 | 36.5% (inactive)
55 | CC(C)CC(NC(=O)COc1c(Cl)cc(Cl)c(Cl)c1Cl)C(=O)O (stereo not given) | 3.35% (inactive)
56 | CC1CCN(CCC(=O)c2cccc(O)c2)CC1 | 21.1% (inactive)
57 | CCC(c1ccc(O)c(C2CCCCC2)c1)C(CC)c1ccc(OC(=O)c2ccccc2)c(C2CCCCC2)c1 (stereo not given) | 26.8% (inactive)
58 | CC(=O)c1csc2c1C(=O)c1scc(C(C)=O)c1C2=O | 88.6% (active)
59 | O=C1C2=Cc3ccccc3CCN2c2ccccc21 | 86.2% (active)
60 | Cc1cc(I)cc(I)c1O | -7.85% (inactive)

Row | Structure (SMILES) | growth inhibition
61 | NCCCSc1ccc(Br)cc1 | 35.1% (inactive)
62 | O=C1OC2(Cc3ccccc31)c1ccccc1-c1ccccc12 | 17.6% (inactive)
63 | Cc1occc1C(=S)Nc1ccc(Cl)c(C(=O)OCC2CC2)c1 | 82.5% (active)
64 | c1cc(C2=NCCN2)ccc1Nc1ccc(-c2cc3ccc(C4=NCCN4)cc3[nH]2)cc1 | 98.9% (active)
65 | Cc1ccc(C)c(NC(=O)CC2SC(=Nc3ccccc3Cl)NC2=O)c1 (stereo not given) | 78% (active)
66 | Cc1ccccc1[P+](C)(c1ccccc1C)c1ccccc1C | 29.1% (inactive)
67 | Oc1ccc(CNCc2ccccc2)c2cccnc12 | 94.6% (active)
68 | COC(=O)c1ccc(OC)cc1 | 20.7% (inactive)
69 | OCC(CO)C1c2cccc3ccc4cccc1c4c23 | 67.3% (inactive)
70 | CCC(CCCN(CC)CCc1ccccc1)OC(=O)c1cc(OC)c(OC)c(OC)c1 (stereo not given) | 35.6% (inactive)
71 | O=[N+]([O-])c1ccc(-[n+]2ccc3ccccc3c2)c([N+](=O)[O-])c1 | 37.4% (inactive)
72 | CN(C)CCC1(C2=CCCC2)CC/C(=C\c2ccccc2Cl)C1=O (stereo not given) | 73% (active)
73 | CCOC(=O)CCC(NC(=O)c1ccc(NC(OC)c2nc3cc(C(F)(F)F)ccc3nc2-c2ccccc2)cc1)C(=O)OCC (stereo not given) | 92.7% (active)
74 | CCCCCCN(CCCCCC)CC(O)c1cc(-c2ccccc2)nc2c(O)cccc12 (stereo not given) | 8.2% (inactive)
75 | O=C1C=CC(=O)N1C1c2ccccc2-c2ccccc21 | 98% (active)
76 | CC(=O)c1ccc(OCc2ccccc2)cc1 | 63.9% (inactive)
77 | O=C(Oc1cccc2cccnc12)c1ccccc1 | 91.2% (active)
78 | C=C(Cl)C(=NC(C)(C)C)Nc1ccccc1C | 66% (inactive)
79 | COC(=O)C(CSC(c1ccccc1)(c1ccccc1)c1ccccc1)NC(=O)C(CC(N)=O)NC(=O)OCc1ccccc1 (stereo not drawn) (Cbz-Asn-Cys(Trt)-OMe; configuration not given here) | 72% (active)
80 | ClCc1nnc2n1-c1ccc(Cl)cc1SC2 | 6.15% (inactive)
